The results in this text go back to PubChem BioAssay AID652105 (National Center for Advancing Translational Sciences (NCATS), 2013).

Screen size: about 330,000 compounds; about 4,100 (1.2%) were called active. Inconclusive results (about 2%) are left out. Shown is part of a subset that was picked to be rich in actives. Values without a mark were called inactive. How the source made its calls: active means max response of -50% or lower; inconclusive means between -30% and -50%; inactive means -30% or higher.
On the % scale 0 is the no-effect control and ±100 the full control effect.

Chain of Phosphatidylinositol 5-phosphate 4-kinase type-2 alpha (Homo sapiens) (P48426 whole entry, looked up): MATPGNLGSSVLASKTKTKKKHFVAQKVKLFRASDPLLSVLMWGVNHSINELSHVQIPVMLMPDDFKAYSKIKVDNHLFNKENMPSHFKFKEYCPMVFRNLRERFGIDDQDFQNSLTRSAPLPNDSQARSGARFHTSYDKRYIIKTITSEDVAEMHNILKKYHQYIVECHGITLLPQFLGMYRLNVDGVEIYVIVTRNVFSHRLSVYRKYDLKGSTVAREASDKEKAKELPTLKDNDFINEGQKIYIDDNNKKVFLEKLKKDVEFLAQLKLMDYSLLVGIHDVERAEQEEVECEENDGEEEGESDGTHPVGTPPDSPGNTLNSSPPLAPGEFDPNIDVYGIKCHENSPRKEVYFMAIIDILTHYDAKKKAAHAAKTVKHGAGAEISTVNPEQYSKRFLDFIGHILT

The target in this test is Phosphatidylinositol 5-phosphate 4-kinase type-2 alpha (Homo sapiens) (UniProt P48426). Put plainly: qHTS for Inhibitors of phosphatidylinositol 5-phosphate 4-kinase (PI5P4K). Further: value at the top dose of about 77 µM. As to conditions: PI5P4Kalpha enzyme, ADP-Glo luminescence, 60 min; hits give low values. In outline:
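qHTS, 1536-well: enzyme/substrate mix, compound by pin tool, 5 microM ATP final; RT 60 min; ADP-Glo reagents 1 (45 min) then 2 (30 min); luminescence.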
A general note: Quantitative high-throughput screening tests each substance at several concentrations.
As for `CCN(CC)CCN(C)C(c1ccnc2ccccc12)c1nnnn1-c1ccc2c(c1)OCCO2` (configuration not stated), the max response is -0.0355%.

Take `COCCNC(=O)Nc1ccc2nc(-c3ccco3)c(-c3ccco3)nc2c1`: the max response was -88.9% (active).

`Cc1ccc(Cc2c(-c3ccccc3)nc3ccc(Cl)cn23)cc1`: the max response was 3.67%.

For `Cc1ccc(NC(=O)Cn2sc3ccccc3c2=O)cc1`, the max response was -87% (active).

Take `Cc1cc(Br)ccc1NC(=O)CCCOc1cc(=O)n(C)c2ccccc12`: the max response was 3.17%.

`C[C@H]1CN(c2ccc(Br)cc2)C(=O)[C@@H]1CC(=O)Nc1ccc(Br)cc1`: the max response was -1.71%.

Regarding `CCC(C(=O)NC(C)(C)C)n1c(-c2ccccc2)nc2ccccc21` (configuration not stated), the max response was 1.82%.

With `CCC(c1nnnn1Cc1ccco1)N(CCc1ccccc1)Cc1cc2cccc(C)c2[nH]c1=O` (configuration not stated), the max response was -1.38%.

Regarding `COc1ccc(/C=C(\C#N)C(=O)OCC(=O)N(C)C2CCS(=O)(=O)C2)cc1` (configuration not stated), the max response was 4.63%.

For `COC1=C/C(=C/c2c(N)n3nc(CC(=O)N4CCOCC4)sc3nc2=O)C=CC1=O`, the max response is -79.3% (active).

With `CC(=O)NCCc1nc2cc(NC(=O)c3ccccc3)ccc2n1C`, the max response is -3.2%.

For `CCOC(=O)c1cc2c(=O)[nH]c(C(Cl)(Cl)Cl)nc2o1`, the max response is -59.5% (active).

In the case of `CCc1c(-c2ccc(F)cc2)ncn1Cc1cccc(-c2ccccc2)c1`, the max response was -9.99%.

`O=C(CNC(=O)c1ccc(Br)o1)Nc1ccccc1`: the max response is -2.2%.

Regarding `COc1ccc(CCCc2nnc(SCc3nc4ccccc4c(=O)[nH]3)n2C)cc1`, the max response is -92.1% (active).

As to `Cc1cc(NC(=O)CN2CCCC(C)C2)n(-c2nc3ccccc3s2)n1` (configuration not stated), the max response is 14.1%.

`O=C(O)c1ccccc1/C=N/Nc1ccc(S(=O)(=O)Nc2ccc(Cl)cc2)cc1[N+](=O)[O-]`: the max response is -7.22%.

`Oc1[nH]c2ccccc2c1N=Nc1c(F)c(F)c(F)c(F)c1F`: the max response was 1.14%.

In the case of `OC(c1cc(Cl)cc(Cl)c1)c1ncc(-c2ccccc2C(F)(F)F)[nH]1` (configuration not stated), the max response was 14.3%.

Regarding `C=CCNC(=O)CSc1nc2sc(C)c(C)c2c(=O)[nH]1`, the max response was -2.42%.

As to `CC(=O)NCC(=O)N(Cc1ccco1)C1(C(=O)NC2CCCC2)CCCCC1`, the max response is 1.69%.

Turning to `Cc1ccc(S(=O)(=O)NCCSc2ccccc2)cc1[N+](=O)[O-]`, the max response was -4.48%.

Consider `COc1cccc(-c2ccc3c(c2)N(Cc2ccccc2OC)C(=O)C(C)S3)c1` (configuration not stated), for which the max response is 20.2%.

For `CSc1nnc(SCc2nc3sc(C(=O)O)c(C)c3c(=O)[nH]2)s1`, the max response was -79.5% (active).

As for `COC(=O)c1ccc2nc(-c3ccccc3)c(Cc3ccc(OC)cc3C)n2c1`, the max response is -3.87%.

For the molecule `CC1(C(=O)NS(=O)(=O)c2cccs2)CCN1C(=O)Cc1ccc(-c2ccccc2)cc1` (configuration not stated), the max response was -0.507%.

For the molecule `O=S1(=O)CC(N2CCN(Cc3ccccc3F)CC2)CN1Cc1cn(Cc2cccc(C(F)(F)F)c2)nn1` (configuration not stated), the max response was 4.9%.

In the case of `CC(C)NC(=O)Nc1ccc2c(c1)C(=O)N([C@H](C)CO)C[C@H](C)[C@@H](CN(C)Cc1ccc(C(F)(F)F)cc1)OCCCC[C@@H](C)O2`, the max response is 10.4%.

As to `CN(Cc1ccccc1F)c1cc2c(c3c1ccn3C)C1CCC2O1` (configuration not stated), the max response is -0.125%.

As for `C=CCn1c(=S)[nH]c2scc(-c3ccco3)c2c1=O`, the max response was -84.2% (active).

As to `CC(C)C1Cc2[nH][nH]c(=O)c2C(c2ccc(Cl)cc2)O1` (configuration not stated), the max response is -8.68%.

`C=C1C(=O)[C@]23C[C@H]1CCC2[C@@]1(C)C(C[C@@H]3O)[C@](C)(C(=O)O)CC[C@@H]1O` (some centres not stated): the max response is 3.48%.

As to `O=C(c1cccnc1)N(c1cc2sc(=O)oc2c2ccccc12)S(=O)(=O)c1ccccc1`, the max response was -69.2% (active).

On to `COc1ccc(CC(N)c2csc(NC(=O)Nc3ccc(C(C)C)cc3)n2)cc1` (configuration not stated), for which the max response was -8.9%.

With `CC1(C(=O)NS(=O)(=O)Cc2cccc(Cl)c2)CCN1C(=O)Cc1ccccc1` (configuration not stated), the max response was 1.29%.

For the molecule `CC(=O)N1c2ccc(S(=O)(=O)NCCC(=O)N(C)C3CCCCC3)cc2CC1C` (configuration not stated), the max response was -54.5% (active).

Regarding `O=C(Nc1ccc(N2CCOCC2)cc1)c1cccc2c(-c3ccc(F)c(F)c3)coc12`, the max response was 5.02%.

With `CCCCC(=O)NNC(=S)NC(=O)C(c1ccccc1)c1ccccc1`, the max response is -62.6% (active).

Turning to `O=[N+]([O-])c1ccc(N2CCSCC2)cc1O`, the max response is -3.3%.

For the molecule `CCCC(=O)N1CCC1(C)C(=O)NCc1ccc(SC)cc1` (configuration not stated), the max response is 0.695%.

`Cc1cc(C(=O)N2CCCC2(C)C(=O)O)c(C)o1` (configuration not stated): the max response is -1.39%.

Regarding `CC(=O)Nc1ccc(C=Cc2ccc([N+](=O)[O-])cc2)cc1`, the max response is -5.32%.

`COc1ccc(-c2cc3nc(NCCOc4ccccc4)ccn3n2)cc1`: the max response is 23.5%.

With `COC(=O)C[C@H]1C=C[C@@H](NS(=O)(=O)c2ccc(C)cc2)[C@@H](CO)O1`, the max response is 0.772%.

Turning to `Cc1ccccc1-c1nc(NC(C)C)nc2cc(-c3ccccc3)sc12`, the max response is 8.32%.

Turning to `CC(C)NC(=O)N1Cc2cc(C(=O)NCC(F)(F)F)nc(-c3cccc(-c4cc5ccccc5o4)c3)c2[C@@H]1CCO`, the max response is 10.9%.

As to `CCc1nc2c(OCc3ccc(F)c(F)c3)cccn2c1N(C)C(=O)c1ccco1`, the max response is -3.84%.

For the molecule `O=C1[C@H]2[C@@H](c3ccc(C(F)(F)F)cc3)N[C@]3(CCCN(Cc4ccc(Cl)cc4)C3=O)[C@H]2C(=O)N1Cc1ccccc1`, the max response was 6.21%.

As to `CCc1cccc(CC)c1N1C(=O)CC(Sc2ccccc2N)C1=O` (configuration not stated), the max response is 0.428%.

Take `Fc1cccc(Cc2c(-c3ccc(Cl)cc3)nc3ccc(Cl)cn23)c1`: the max response is 1.89%.

As to `Cc1ccc(C(=O)Nc2ccc3c(c2)OCO3)cc1S(=O)(=O)N1CCCCC1`, the max response was 0.934%.

In the case of `CC(=O)c1c(C)[nH]c(=S)c(C#N)c1-c1ccc(F)cc1`, the max response was -20.4%.

Consider `C[C@H](CO)N1C[C@H](C)[C@H](CN(C)C(=O)c2ccncc2)OCc2ccccc2-c2c(n(C)c3ccccc23)C1=O`, for which the max response is 0.39%.

Regarding `CC(=O)Nc1cc(-c2ccccc2N(C)C)cn2c(-c3ccc(F)c(Cl)c3)cnc12`, the max response is -1.56%.

For the molecule `CCOC(=O)c1ccc(COC(=O)c2cc(=O)[nH]c3ccccc23)o1`, the max response was 0.0752%.

`C[C@H]1NS(=O)(=O)c2cc(Cl)ccc2O[C@@H]1c1ccccc1`: the max response is 4.12%.

In the case of `CCSc1nc(C)c(CCOc2cccc(C)c2)c(=O)[nH]1`, the max response was 0.672%.

With `Fc1ccccc1/C=N/n1c(-c2cccnc2)n[nH]c1=S`, the max response was 5.87%.

In the case of `Cc1nn(CC(=O)N/N=C/c2ccc(F)cc2)c(C)c1[N+](=O)[O-]`, the max response was -2.33%.

Turning to `CCCCC(=O)N(C)c1c(CC)nc2c(OCc3ccc(S(C)(=O)=O)cc3)cccn12`, the max response was -1.42%.

With `COc1cc2ccccc2cc1C(=O)Nc1ccc(N2CCOCC2)cc1`, the max response is 5.82%.

For `COc1cccc(/C=C2\SC(=S)N(CCCC(=O)N3CCOCC3)C2=O)c1`, the max response is 1.86%.

As to `CCOC(=O)C[C@H]1c2ccc(C(F)(F)F)cc2S(=O)(=O)N1c1ccccc1`, the max response is 2.77%.

Consider `COc1ccc(NC(=O)CCC(=O)Nc2nnc(C3CCCCC3)s2)cc1`, for which the max response was 0.477%.

As to `O=C(N/N=C\c1cc(Br)c(Br)o1)C1COc2ccccc2O1` (configuration not stated), the max response is 1.1%.

Consider `CC1=NN(c2ccc(Cl)c(C(=O)O)c2)C(=O)/C1=C/c1ccc(-c2ccccc2[N+](=O)[O-])o1`, for which the max response was -9.29%.

With `COc1ccc(NC(=O)CSc2nc3ccccc3c(=O)n2C)cc1`, the max response is 0.885%.

As to `CC(C)Oc1cc(F)ccc1-c1cc(C(=O)Nc2cccc(Cl)c2)[nH]n1`, the max response is 0.377%.

Consider `CCOc1ccc(CCNC(=O)COC(=O)c2ccc(C)c(S(=O)(=O)N3CCOCC3)c2)cc1OCC`, for which the max response is -2.07%.

Consider `CC1CCN(c2ccc3c(c2)S(=O)(=O)c2cc(C(=O)O)ccc2C3=O)CC1`, for which the max response was -56.6% (active).

Regarding `Cc1cc(C)n2c(Nc3c(C)cccc3C)c(CCc3ccccc3)nc2n1`, the max response was 0.703%.

In the case of `NC(=O)CCN1CCN(S(=O)(=O)/C=C/c2ccccc2)CC1`, the max response is 0.132%.

In the case of `O=C(NC(Cc1ccccc1)C(=O)N1CCCC(C(F)(F)F)C1)c1ccccc1` (configuration not stated), the max response was 11.8%.

Turning to `COc1ccc(-c2ccc(CN3C(CC(C)C)C(=O)N(Cc4cn(CC5CCCCC5)nn4)CCS3(=O)=O)cc2)cn1` (configuration not stated), the max response is -0.614%.

In the case of `CCCCCn1nnnc1C1c2ccccc2C(=O)N1Cc1ccco1` (configuration not stated), the max response was -0.242%.

For the molecule `Clc1cccc(-c2nc3nc4ccccc4nc3n2Cc2ccco2)c1`, the max response is -4.59%.

Take `O=C(c1cc(-c2ccco2)nc2ccccc12)N(Cc1nnc(-c2ccc(Cl)cc2)o1)C1CC1`: the max response is -72.6% (active).

With `Cc1ccc(-c2c(N)nc3ncccn23)cc1`, the max response is 0.002%.

For `CC(=O)c1c(C)[nH]c(C(=O)OCC(=O)Nc2sc3c(c2C#N)CCCC3)c1C`, the max response is -6.62%.

Take `CCn1cc(/C=C2/SC(=S)NC2=O)c(C)n1`: the max response was -66.5% (active).

In the case of `Cc1cc(O)c(C(=O)/C=C/c2c(F)c(F)c(F)c(F)c2F)c(=O)o1`, the max response is -77.8% (active).

In the case of `COc1ccc(NC(=O)C2Cc3c(-c4ccc(Cl)cc4)ccnc3O2)cc1` (configuration not stated), the max response is -2.22%.

For the molecule `CN1CCN(c2ccc3c(c2)OC[C@H](Cc2ccccc2)NS3(=O)=O)CC1`, the max response is 6.74%.

In the case of `Cc1ccc(Cc2c(-c3ccco3)nc3ccc(Cl)cn23)cc1`, the max response was -53.8% (active).

On to `O=C1CC(c2ccccc2)=NN1c1ccc([N+](=O)[O-])cc1`, for which the max response was -52.7% (active).

Consider `CC(C)(C)CC(=O)Nc1nc(C(N)Cc2ccc(C(F)(F)F)cc2)cs1` (configuration not stated), for which the max response is 0.168%.

`COc1cccc(/C=N/Nc2ccc(S(=O)(=O)Nc3ccccc3C(=O)O)cc2[N+](=O)[O-])c1O`: the max response was -74.4% (active).
